# Measured values: PubChem BioAssay AID1578 (Sanford-Burnham Center for Chemical Genomics, 2009)
# Several values for one entry are separate records, joined by “and”; a condition that tells them apart may be missing. Equal entries are not always repeated. In all, about 290,000 compounds went through this assay and about 3,000 (1%) were called active. Cut-off read from the data, not from the text of the source: active = inhibition mostly above about 36% (no sharp cut-off); inactive = mostly below about 34%. The entries come from a sample that favours actives as a whole. The source holds several records for some structures; these can differ, active in one and inactive in another.
# Test: NOD1 signaling inhibitors, primary screen, cell-based, luminescence, uHTS (AID 1578);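 note: HEK-293T reporter cells stimulated with the NOD1 agonist gamma-tri-DAP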
# Details: NOD1-driven NF-kB luciferase reporter cells, at 4 µM, stronger effect = higher value
row,Compound,inhibition
1,Cc1ccc(NC(=O)COC(=O)C(NS(=O)(=O)c2ccc(Cl)cc2)C(C)O)c(Br)c1 (stereo not drawn),-22.2% (inactive)
2,O=C(CCn1nc(-c2ccccc2)ccc1=O)N1CCN(c2ccccn2)CC1,-14.7% (inactive)
3,O=c1cc(COc2ccc(Cl)c(Cl)c2)nc2sccn12,-5.4% (inactive)
4,Cc1ccc(/C=N/NC(=O)CNC(=O)c2ccc(S(=O)(=O)N3CCCC3)cc2)o1,-10.1% (inactive)
5,O=[N+]([O-])c1ccc(/C=[N+](\[O-])[C@@H]2CCCC[C@@H]2/[N+]([O-])=C/c2ccc([N+](=O)[O-])o2)o1,-2% (inactive)
6,CCn1c(SCC(=O)Nc2nc(-c3ccccc3)cs2)nnc1-c1ccccc1O,12.7% (inactive)
7,NC1=NC(=O)C(CC(=O)Nc2ccc3c(c2)OCO3)S1 (stereo not drawn),-24.1% (inactive)
8,NC(=O)CSc1nnc(CNc2cccc(Cl)c2)n1CCc1ccccc1,-6.6% (inactive)
9,O=C(NCc1ccco1)c1ccc(Cl)c(S(=O)(=O)Nc2ccccc2)c1,-15% (inactive)
10,COc1ccc(/C=C2\SC(=O)N(CCc3nnc(N)s3)C2=O)cc1,1.5% (inactive)
11,Cc1ccc(O)c(C=Nc2cc(C)ccc2O)c1,-25.5% (inactive)
12,CN1C(=O)c2cccc(NC(=O)Cc3ccccc3)c2C1=O,5.1% (inactive)
13,Brc1ccc(-c2ccc(/C=N/Nc3nncc(-c4ccccc4)n3)o2)cc1,-106% (inactive)
14,CCN(CC)C(=O)c1ccc(-c2nnc(Nc3ccc(C(=O)N(C)C)cc3)c3ccccc23)cc1,37.7% (inactive)
15,NC(=O)C(C(=O)/C=C/c1ccc(Cl)cc1)=C1SCCS1,60.5% (active)
16,Cc1nc(-c2ccc(C(=O)Nc3cccc(Br)c3)cc2)cs1,47.3% (active)
17,O=C(/C=C/c1ccco1)c1ccccc1O,-22.5% (inactive)
18,COc1cc(/C=C/C(=O)O)ccc1OCc1ccc([N+](=O)[O-])cc1,-13.3% (inactive)
19,Cc1cc(=O)[nH]c(N/N=C/c2ccc(-c3ccc(F)cc3)o2)n1,-56.3% (inactive)
20,CCN(CC)S(=O)(=O)c1cccc(NC(=O)COC(=O)CCC(=O)c2ccc(F)cc2)c1,-40.1% (inactive)
21,C[C@@H](CN=[N+]=[N-])CN1CC[C@H](C(C)(C)C)CCC1=O,-15.8% (inactive)
22,CS(=O)(=O)N(CCCC(=O)N1CCCCCC1)c1cccc(Cl)c1,0.2% (inactive)
23,C[C@@H]1NC(=O)[C@H](CCC(=O)O)NC(=O)c2cc([N+](=O)[O-])cc(F)c2NCCC[C@@H](C(N)=O)NC1=O,-18.8% (inactive)
24,CC(NC(=O)CSc1nc2ccc(N)cc2s1)c1ccccc1 (stereo not drawn),-0.6% (inactive)

row,Compound,inhibition
1,CCCCCCNc1c([N+](=O)[O-])c(=O)sc2ccccc12,71% (active)
2,COc1ccc(/C=N\n2nnc3ccccc32)cc1,42% (active)
3,c1ccc(C2=NN(c3ccccc3)C(c3ccco3)C2)cc1 (stereo not drawn),54.1% (active)
4,O=C(NN=C1CCCC1)c1cc(Br)ccc1O,-58.6% (inactive)
5,Cc1ccc(S(=O)(=O)N2CCN(C(=O)CSc3nnc(-c4ccco4)o3)CC2)cc1,-19% (inactive)
6,COc1ccc(/C=N/NC(=O)C2C3CCCCC32C)cc1OC (stereo not drawn),47.1% (active)
7,O=C(O)CSc1cccc2cccnc12,36% (inactive) and 65.2% (active)
8,COc1ccc(CNC(=O)C(c2ccc(C)o2)N(Cc2cccs2)C(=O)Cc2cccs2)cc1 (stereo not drawn),68.3% (active)
9,COc1cc(CNc2cccc3[nH]c(C(F)(F)F)nc23)cc(OC)c1,33% (active)
10,O=C(O)/C=C/C(=O)NC1CC1,-13.1% (inactive)
11,COc1ccc(/C(C)=N/OC/C(O)=C(\C#N)c2nc3ccccc3[nH]2)cc1OC,5.6% (inactive)
12,COCCN1C(=O)c2cc(C(=O)Nc3cccc(F)c3)ccc2C1Nc1cccc(F)c1 (stereo not drawn),2.2% (inactive)
13,O=C(Nc1ccccc1)Nc1ncc([N+](=O)[O-])s1,-0.5% (inactive)
14,COc1ccc(CNC(=O)Cc2cn(C)c3ccccc23)c(OC)c1,-7.1% (inactive)
15,CCOC(=O)Cc1cnc(NC(=O)Cn2nnc(-c3ccc(OCC)cc3)n2)s1,0.4% (inactive)
16,O=c1oc2ccccc2c(O)c1Cc1cc(Cl)c2cccnc2c1O,62.6% (active)
17,Cc1cccc(C)c1OCCNC(=O)c1ccc2ccccc2n1,53.9% (inactive)
18,Cc1c(C(=O)N2CCCCC2)sc(NC(=O)c2ccco2)c1C#N,-0.9% (inactive)
19,CCOc1ccc(-c2ccc(SCC)nn2)cc1,-47.8% (inactive)
20,COc1ccc(C(C)C)cc1S(=O)(=O)N1CCC(C(=O)NCc2cccnc2)CC1,-9.3% (inactive)
21,CCN(CC)C(=S)SCC(=O)c1ccccc1,-25.7% (inactive)
22,COc1ccc(/C=N/Nc2ccc(C(=O)O)cc2)cc1Br,50.9% (active)
23,CC(=O)C1=C(O)C(=O)N(CCc2ccccc2)C1c1ccccc1[N+](=O)[O-] (stereo not drawn),-12% (inactive)
24,CC1=NNC(=O)/C1=C\c1cn(-c2ccccc2)nc1-c1ccccc1,64.7% (active)

row,Compound,inhibition
1,O=C(NCCCCc1ccccc1)Nc1cccc(F)c1,-18.4% (inactive)
2,O=C(NC1=NCCS1)c1cc(-c2cccc(Br)c2)nc2ccccc12,-10.6% (inactive)
3,COc1cc(OC)cc(C(=O)NNC(=S)NC2CC2)c1,-35.8% (inactive)
4,CC(=O)Nc1ccc(OC(=O)c2cc3cc(Br)ccc3oc2=O)cc1,7.6% (inactive)
5,COc1cccc(C2CC(c3ccc(Cl)cc3)Nc3nc(N)nn32)c1 (stereo not drawn),13.7% (inactive)
6,Cc1cccc(NC(=O)C2C3CCC4C(CCC32)C4(Cl)Cl)c1 (stereo not drawn),-38.6% (inactive)
7,C=CCNC(=S)N/N=C/c1ccc(C(C)(C)C)cc1,3.2% (inactive)
8,COc1ccc(-n2c(Cc3cccn3C)nnc2SCC(=O)Nc2ccc(Cl)cc2)cc1,39.9% (inactive)
9,O=c1[nH]cnc2c1sc1nc3c(c(-c4ccc(Cl)cc4)c12)CCC3,78.1% (active)
10,CN(Cc1nccn1C)C(=O)c1cc(COc2ccc3ncccc3c2)on1,-6.6% (inactive)
11,CC1CCCN1CC#CC(O)(c1ccccc1)c1ccccc1 (stereo not drawn),0.2% (inactive)
12,COC(=O)c1cc(C(=O)c2ccccc2)n2c(=O)/c(=C\N(C)C)sc12,-11.3% (inactive)
13,O=C1OCCC1Sc1nnc(-c2ccccc2)o1 (stereo not drawn),0.8% (inactive)
14,O=c1cc(NS(=O)(=O)c2ccccc2)nc(SCc2ccc(Cl)cc2)[nH]1,-1.1% (inactive)
15,COC(=O)C(Cc1c[nH]c2ccccc12)NC(=O)CNC(C)=O (stereo not drawn),6.8% (inactive)
16,COC(=O)C1C2C=CC3(CN(c4cccc(C)c4)C(=O)C13)O2 (stereo not drawn),-25.9% (inactive)
17,O=C(NC(=O)c1ccccc1)Nc1ccccn1,64.2% (active)
18,CCOc1ccc(CN(C)c2nc(-c3cccnc3)nc3ccccc23)cc1OC,55.2% (active)
19,O=C1OCC/C1=C\c1ccc2c(c1)OCO2,-0.1% (inactive)
20,COc1cccc(NC(=O)CSc2ccc3nnc(-c4ccncc4)n3n2)c1,10.7% (inactive)
21,CC(C)(C)c1ccc(C(=O)Nc2ccc(NC(=O)C(=O)O)cc2)o1,-19% (inactive)
22,Cc1cnc(C(=O)Nc2ccc(C(=O)N(C)C3CCCCC3)cc2)cn1,-6.2% (inactive)
23,CCOc1ccc(/C(O)=C2/C(=O)C(=O)N(c3ncccn3)C2c2ccc(Cl)cc2)cc1 (stereo not drawn),-1% (inactive)
24,O=C(CS(=O)c1ccc(C(F)(F)F)cc1[N+](=O)[O-])Oc1ccccc1 (stereo not drawn),21.2% (inactive)

row,Compound,inhibition
1,CC(=O)c1cccc(NC(=O)Cn2cnc(S(=O)(=O)N3CCOCC3)c2)c1,-18.3% (inactive)
2,Cc1ccc(C(=O)Nc2nc(C)c(C)s2)o1,-44.9% (inactive)
3,COC(=O)C(CCSC)NS(=O)(=O)c1ccc(Cl)cc1 (stereo not drawn),-19.4% (inactive)
4,COc1ccc(/C=C/c2nc3ccccc3n2C)cc1,74.4% (active)
5,Cc1cc(C(=O)CCl)c(C)n1CC1COc2ccccc2O1 (stereo not drawn),51.3% (active)
6,COc1ccc(N2CC(C(=O)Nc3nnc(SCc4cccnc4)s3)CC2=O)cc1 (stereo not drawn),-15.4% (inactive)
7,Oc1c(Br)cc(/C=N/n2c(-c3ccccc3)n[nH]c2=S)c(Br)c1O,-1.1% (inactive)
8,Cc1nn(-c2ccc(Cl)c(Cl)c2)c(C)c1C(=O)O,-17.4% (inactive)
9,O=C(N/N=C/c1cc(Br)cc([N+](=O)[O-])c1O)c1ccc(NC(=O)c2ccc(F)cc2)cc1,7% (inactive)
10,CC/C=C/C(=O)N1CC2(CC(c3cccc(NC(=O)c4ccccc4)c3)=NO2)C[C@@H]1C(N)=O (stereo partly drawn),20.5% (inactive)
11,CC(C)[C@@H]1COC(c2cccc(C3=N[C@H](C(C)C)CO3)c2)=N1,-29% (inactive)
12,COc1cccc(/C=N/Nc2ccccc2C(=O)O)c1O,-5.1% (inactive)
13,CCCCNC(=O)C1CCN(C(=O)C2CCN(S(=O)(=O)c3ccc(C)cc3)CC2)CC1,-21.1% (inactive)
14,O=C1c2ccc(Oc3ccc([N+](=O)[O-])cc3)cc2C(=O)N1CCO,-16.9% (inactive)
15,O=C(/C=C/Nc1ccccc1Br)c1ccccn1,84.5% (active)
16,Cc1ccc(-c2nc(NCc3ccco3)n(S(C)(=O)=O)n2)cc1,-21.9% (inactive)
17,Cc1cccc2sc(NNC(=O)c3cc(-c4cccs4)nc4ccccc34)nc12,86.7% (active)
18,Nc1c(Br)c(=O)[nH]c(=O)n1-c1ccccc1,6.9% (inactive)
19,O=C(CSc1nc(-c2ccncc2)nn1CC(=O)N1CCCCC1)NC1CCCC1,-4% (inactive)
20,Nn1cnnc1N/N=C/c1cc(Br)cc(Br)c1O,82.4% (active)
21,CCc1ccc(NC(=O)CSc2nc3cc(C(=O)OC)ccc3c(=O)n2Cc2ccco2)cc1,-7.4% (inactive)
